The whole screen tested about 2,300 compounds, of which about 790 (34%) were called active. The rule behind the calls is not given here. The list shows a part of the results. Results with a measured potency or affinity are listed apart.

This assay in a line: THP-1 cell cytotoxicity, dose response, cytotoxicity control for non-replicating M. tuberculosis project (AID 489025). The following applies: THP-1 cell viability; series mostly up to 40 µM.
As for `O=C(OCc1ccc([N+](=O)[O-])cc1)c1cc2ccccc2oc1=O`, the result was inactive.
Under `Cc1cccc(NC(=O)c2cc3ccccc3oc2=O)c1` stands “inactive”.
Under `COc1ccccc1/C=C/C=N/NC(=O)c1ccncc1` stands “inactive”; under `Cc1cc(C)n(-c2ccc(C(=O)OCC(=O)Nc3cc(Cl)ccc3[N+](=O)[O-])cc2)n1`, “inactive”; under `COc1ccc(OC(=O)C2CC(=O)N(c3ccc(C)cc3)C2)cc1` (stereo not drawn), “inactive”.
Under `O=C(COC(=O)c1cccs1)NCCC1=CCCCC1` stands “inactive”.
In the case of `CCCCN(C)C(=O)c1cc2cc3ccc(OC)cc3nc2s1`, the result was inactive.
Consider `CN(CC(=O)Nc1ccc(C#N)cc1)Cc1ccc(Cl)c(Cl)c1`, for which the compound was called inactive.
With `Cc1ccnc(NC(=O)COc2ccc3c(c2)CCC3)c1`, the compound was classed as inactive.
As for `Cc1cccnc1NC(=O)COc1ccc2oc3c(c2c1)CCCC3`, the entry is “inactive”; as for `O=C(O)COc1ccc2occ(C(=O)c3ccccc3)c2c1`, “inactive”.
Under `Cc1onc(-c2ccccc2)c1C(=O)Nc1nnc(COc2ccc(Cl)cc2)s1` stands “inactive”; under `O=C(N/N=C\c1ccco1)c1cncc(Br)c1`, “inactive”.
As for `CC(/C=C/c1ccco1)=N/NC(=O)c1ccc(C)nc1`, the entry is “inactive”; as for `O=C(N/N=C/c1ccc([N+](=O)[O-])s1)c1ccncc1`, “inactive”.
As for `CC(=O)N1N=C(c2ccccc2)OC1c1ccc([N+](=O)[O-])s1` (stereo not drawn), the call was inactive.
As for `CNC(=S)N1CCN(c2c(F)cc3c(=O)c(C(=O)O)cn(C4CC4)c3c2OC)CC1C` (stereo not drawn), the entry is “inactive”; as for `O=C(Oc1ccc(F)cc1)c1ccc2c(=O)n3c(nc2c1)CCC3`, “inactive”.
For `CCN(CC)C(=O)c1sc2nc(-c3ccccc3)ccc2c1N`, the outcome was inactive.
As for `O=C(Nc1ccc(Br)cc1)c1cc([N+](=O)[O-])cc([N+](=O)[O-])c1`, the entry is “inactive”.
Under `Cc1ccc(C(=O)CCNc2ccc(F)c(Cl)c2)o1` stands “inactive”; under `CCCCSc1nnc(-c2ccc(C)cc2)o1`, “inactive”; under `CC1=NN(c2ccc(C(=O)O)cc2)C(=O)/C1=C\c1ccc(OC(=O)c2cccs2)cc1`, “inactive”.
As for `CCC(=O)N/N=C/c1ccc(-c2ccc(Cl)cc2)o1`, the entry is “inactive”; as for `O=C(N/N=C/c1cccs1)c1cncc(Br)c1`, “inactive”; as for `COc1ccc(C(=O)COC(=O)c2ccc([N+](=O)[O-])s2)cc1OC`, “inactive”.
As for `O=C(N/N=C/c1ccc(Br)s1)c1ccncc1`, the outcome was inactive.
Under `Cc1ccc(/C=N/NC(=O)c2ccncc2)s1` stands “inactive”; under `Cc1ccc(C(=O)N/N=C\c2ccc[nH]2)cn1`, “inactive”; under `Cc1ccc(NC(=O)CC2SC3=NCCCN3C2=O)c(C)c1` (stereo not drawn), “inactive”.
As for `CCC1CCC(c2nnc(-c3ccc([N+](=O)[O-])cc3)o2)CC1` (stereo not drawn), the entry is “inactive”; as for `Nc1ccc(Br)c2cccnc12`, “inactive”.
As for `CCC(C)n1c(=S)[nH]c2ccccc2c1=O` (stereo not drawn), the entry is “inactive”.
